Most compounds without a hit are left out; they make up all but 12% or so of the library.
HP1b chromo inh – HP1-beta chromodomain-methylated histone interaction inhibition | P83916 | AlphaScreen HP1-beta / biotin-H3K9me3 peptide binding | Potency, µM (highest dose often 114 µM), for inactives: at the highest dose activity change, negative = inhibition, most hits filed as inhibitors | actives 0.56% (n = 390,000); note: potency is the fitted concentration of half-maximal effect; nearly all actives have a fitted effect of over 70% in size
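HP1-beta protein (50 nM final) preincubated 30 min at room temperature with biotinylated H3(1-18)K9me3 peptide (50 nM) in PBS pH 7.4, 0.01% Tween-20, then compound added for 30 min. AlphaScreen streptavidin donor/nickel chelate acceptor beads (10 ug/mL final), 30 min dark, luminescence read.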
PI5P4K alpha inh – inhibitors of human PI5P4K alpha | P48426 | PI5P4Kalpha enzyme, ADP-Glo luminescence, 60 min; active compounds read low | max response, % | actives 1.2% (n = 330,000); active = max response of -50% or lower; inconclusive = between -30% and -50%; inactive = -30% or higher; note: value at the top dose of about 77 µM; % is set by controls: 0 for no effect and ±100 for the full control effect
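Enzyme plus substrate dispensed, test compounds pinned in, then ATP (5 microM final) added. After 60 min at RT, ADP-Glo reagent 1 for 45 min and reagent 2 for 30 min preceded luminescence imaging.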
JMJD2A Tudor inh – inhibitors of human JMJD2A Tudor domain | O75164 | AlphaScreen JMJD2A-Tudor / H3K4me3 peptide binding | Potency, µM (series often up to 114 µM), for the others: top-dose activity change, negative = inhibition, most hits filed as inhibitors | actives 4.4% (n = 390,000) | AID 504339; note: potency is the fitted concentration of half-maximal effect; % is set by controls: 0 for no effect and ±100 for the full control effect; nearly all actives have a fitted effect of over 50% in size
PLK1 PBD inh – blocks phosphopeptide binding to human PLK1 polo-box domain. P53350. Plk1 PBD binding of FITC phosphopeptide, fluorescence polarization. Potency, µM, without a hit: max response, negative = inhibition, actives largely listed as inhibitors. actives 2.8% (n = 360,000). AID 720504; note: potency is the fitted concentration of half-maximal effect; series mostly up to about 57 µM; % is set by controls: 0 for no effect and ±100 for the full control effect; nearly all actives have a fitted effect of over 65% in size
G9a block – G9a (human) methyltransferase inhibition; actives 8.8% (n = 350,000); AID 504332; Q96KQ7; Potency, µM (titrated, usually from 102 µM), inactives show at the top dose activity, negative = inhibition, hits mostly inhibitors; G9a H3K9 monomethylation, AlphaScreen, 2 h; note: potency is the fitted concentration of half-maximal effect; % is set by controls: 0 for no effect and ±100 for the full control effect; nearly all actives have a fitted effect of over 75% in size
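Methyltransferase reactions run at room temperature for 2 h (20 nM enzyme, 500 nM biotin-H3K9 peptide, 20 uM SAM) after a 15 min compound preincubation; product detected by AlphaScreen beads and anti-H3K9me1 antibody.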
BAZ2B block – BAZ2B (human) inhibition. Q9UIF8. AlphaScreen BAZ2B-H3K14Ac peptide displacement. Potency, µM (doses to about 114 µM), without a hit: at the highest dose activity change, negative = inhibition, most hits filed as inhibitors. actives 4.4% (n = 360,000). AID 504333; note: potency is the fitted concentration of half-maximal effect; % is set by controls: 0 for no effect and ±100 for the full control effect; nearly all actives have a fitted effect of over 60% in size
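Compounds, titrated to a top concentration of 110 uM, were incubated 30 min at room temperature with preformed BAZ2B/acetyl-K14 H3 peptide complex (50 nM each). Proximity signal was measured by AlphaScreen after 20 min with beads.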
* hit, by the source's call; ? = inconclusive; / = not tested or not shown; ! = not active in a repeat; [ ] = dose if it differs, or a comment. Unless noted, calls come from the whole dose curve; as a rule, active = well fitted curve in the direction sought with a large enough effect; inconclusive = small, poorly fitted or top-dose-only effect, or another doubt; inactive = no such curve, though single readings can be large; an effect the other way counts as inactive or inconclusive.

SMILES	HP1b chromo inh	PI5P4K alpha inh	JMJD2A Tudor inh	PLK1 PBD inh	G9a block	BAZ2B block
Cc1[nH]c2c(ccc3ccccc32)c1C1C(CCN)C1(C)C (stereo not drawn)	-7%	-5	56µM*	2%	-44%[59 µM]	56µM*
Cc1cccc(C(=O)Nc2ccccc2OCc2cc(=O)n3ccccc3n2)c1	20%[57 µM]	/	-11%	/	2%[59 µM]	7%
Cc1cccc(N/N=C/c2ccc(C)s2)c1	-8%	0	?	-11%	?	?
C/C(=N\Nc1ccc(C(F)(F)F)cc1[N+](=O)[O-])C(C)C	40µM*	1	?	-13%	11µM*	10µM*
Clc1ccc(N2CCN(c3ncnc4c3nc3n4CCCC3)CC2)cc1	8%	/	-10%	/	-28%[59 µM]	-3%
O=C(O)c1ccc2c(c1)C(=O)N([C@H](Cc1ccc(F)cc1)C(=O)O)C2=O	/	/	-18%	/	-4%[12.7 µM]	-2%
O=C(OCC12CC3CC(CC(C3)C1)C2)c1ccc(NCc2cc(O)ccc2O)cc1	16µM*	?	50µM*	-8%	/	/
S=c1[nH]nc(Nc2ccccc2Cl)s1	22µM*	-78*	6.3µM*	19µM*	1.4µM*	45µM*
CC(=O)c1sc(NC(=O)C2CCN(C(=O)c3ccc(F)cc3)CC2)nc1-c1ccccc1	13%	2	-26%	1%	45µM*	-25%
COc1ccc(NC(=O)CSc2nccn2Cc2ccccc2)c(OC)c1	-4%	6	-26%	-7%	45µM*	?
Cc1ccc(Nc2c(-c3ccsc3)nc3cccc(C)n23)cc1	?	/	50µM*	/	?	?
CN(C)/C=N/c1sc2c(c1C#N)CCCC2	13%	0	-32%	-4%	50µM*	?
Cc1ccc(C(c2ccc(C)o2)c2cccc([N+](=O)[O-])c2O)o1	?	-56*	50µM*	?	40µM*	40µM*
COc1ccc(OC)c(C(=O)c2ccc([N+](=O)[O-])cc2)c1	-29%[57 µM]	0	89µM*	2%	/	/
Cc1ccc(C(=O)NCC(=O)OCC(=O)Nc2cc(S(=O)(=O)N3CCOCC3)ccc2C)cc1	46%	13	-12%	0%	?	10%
CCOC(=O)C1=C(C)C(c2ccc(OC)cc2)NC(=O)N1 (stereo not drawn)	53%	-4	-6%	2%	11%[59 µM]	-5%
CC(C)Cc1c2c([nH]c(=S)c1C#N)CCCC2	-24%	?	56µM*	27µM*	2.2µM*	-30%
CCN(CCCNC(=O)CCCn1c(=O)[nH]c2ccccc2c1=O)c1cccc(C)c1	-12%	-3	-28%[57.1 µM]	?	13µM*	?
O=C1CS/C(=N/N=C2C3CC4CC(C3)CC2C4)N1	31%	-1	0%	6%	-12%	2%
CC12CCC(CC1O)C2C(=O)O (stereo not drawn)	/	2	/	0%	/	/
O=C(CSc1nnc(CSc2nc3ccccc3s2)o1)NC1CCCCC1	28%	-2	3%	-9%	6%[59 µM]	/
Cc1cc(N2CCCC2)nc2ccc(NC(=S)NCCCN3CCC(C)CC3)cc12	7%	-3	-32%	3%	50µM*	/
COc1ccccc1N(C(=O)c1snc(C(N)=O)c1N)C(C(=O)NC1CCCC1)c1ccc(N(C)C)cc1 (stereo not drawn)	-28%	9	?	-11%	-6%	35µM*
CCNC(=S)N1CCN(Cc2ccccc2)CC1	?	-5	8.9µM*	-1%	16µM*	50µM*
CC(=O)c1ccc(NC(=O)c2sc(-n3nc(C)c(CCC(C)C)c3C)nc2C)cc1	44%	/	-19%	/	-4%[59 µM]	-4%
SMILES	HP1b chromo inh	PI5P4K alpha inh	JMJD2A Tudor inh	PLK1 PBD inh	G9a block	BAZ2B block
Cc1cc(C)n(CCc2nc(-c3ccc(C)o3)cs2)n1	?	?	79µM*	?	?	?
Cc1ccc(NS(=O)(=O)c2cc(C(=O)O)ccc2Cl)c(C)c1	54%	6	-7%[57.1 µM]	-4%	?	-6%
O=C(O)c1ccc2c(c1)C(=O)N([C@H](Cc1ccc(O)c(O)c1)C(=O)O)C2=O	/	/	89µM*	/	2µM*	?
COc1cc(OC)c2cc[nH]c2c1	2%	-6	-35%	5%	12%	-36%
CCOC(=O)CSc1nnc2n(-c3ccccc3)c(=O)c3c4c(sc3n12)CC(C(C)(C)C)CC4 (stereo not drawn)	2%	/	-32%	/	-37%[59 µM]	?
COCC(=O)Nc1nc2n(n1)C(c1ccccc1Cl)CC(c1ccc(OC)cc1)N2 (stereo not drawn)	34%	/	-31%	-1%	?	?
COc1cc(C(=O)Oc2ccc(Br)cc2C(=S)N2CCOCC2)cc(OC)c1OC	?	-27	-36%	17µM*	10µM*	-30%
COc1cc(CC(=O)C(=O)O)oc(=O)c1	/	-11	/	-9%	/	/
CCOC(=O)c1ccc(NC(=O)c2c(NCc3cc(OC)c(OC)cc3OC)sc3c2CCCC3)cc1	?	/	25µM*	/	7.1µM*	25µM*
CCOc1ccc(OCCOCCN2CCCC2)cc1	-20%	5	28µM*	-6%	8.9µM*	?
COc1ccc(C(=O)Nc2ccc(N3CCOCC3)cc2)cc1S(=O)(=O)N1CCCC1	8%	7	-15%	4%	50µM*	-4%
Cc1nn(C(=O)c2cccc([N+](=O)[O-])c2C)c(C)c1S(=O)(=O)N1CCCCCC1	12%[57 µM]	/	-8%	/	-3%[59 µM]	-20%
Cc1ccc(C(C)(C)C)c(OCCN2CCCC2)c1	-15%	7	4µM*	-3%	3.5µM*	50µM*
N#C/C(=C(\O)c1ccco1)c1ccccn1	37%	-4	?	3%	?	-6%
COc1ccccc1N(C)S(=O)(=O)c1ccc(C(=O)NCC2CCCCC2)cc1	40%	1	-1%	1%	3%[12.7 µM]	3%
CN(C(=O)COC(=O)c1cccs1)c1ccccc1	/	-3	/	-2%	/	/
